HT1080 IDH1KD tx: kills HT-1080 cells with IDH1 knockdown; HT-1080 IDH1 knockdown viability, ATP luminescence, 48 h; 360,000 tested, 2% active; Potency, µM (series often up to 46.1 µM), for the others: at the top dose activity, negative = toxicity, actives largely listed as cytotoxic;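 note: potency is the fitted concentration of half-maximal effect; 0% = DMSO wells and -100% = cell-free medium wells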
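Viability of IDH1-knockdown HT-1080 fibrosarcoma cells was assessed by CellTiter-Glo after 48 h at 37 °C with titrated compound; concentration-effect curves were classified by fit quality and response size.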
DT40 TDP1 CPT: growth inhibition of DT40 Tdp1-/-;hTDP1 cells with camptothecin (screen for TDP1 inhibitors); chicken DT40 Tdp1-/-;hTDP1 cells + 20 nM CPT, ATP luminescence, 48 h; Potency, µM (series often up to 46.2 µM), for the others: at the top dose activity change, negative = growth inhibition, most hits filed as inhibitors; 420,000 tested, 12% active; AID 686979; note: potency is the fitted concentration of half-maximal effect; nearly all actives have a fitted effect of over 55% in size
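Chicken DT40 Tdp1-/- cells complemented with human TDP1, 400 cells/well, exposed to compounds plus 20 nM camptothecin for at least 48 h at 37 C; viability read as ATP content by CellTiter-Glo luminescence.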
IL-1B inflam inh: inhibitors of inflammasome signaling (IL-1 beta secretion) | THP-1 LPS/ATP IL-1B secretion, AlphaLISA, 16 h; stronger effect = lower value | activity change, % at 57.5 µM | 360,000 tested, 4.7% active | AID 743279; in the data active = activity change below about -50%; inconclusive = mostly about -30% to -49%
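Secreted IL-1B measured by AlphaLISA bead assay after 16 h compound exposure of THP-1 cells; compounds (final up to 57.5 uM) added 1 h before LPS (250 ng/mL) and ATP (1.25 mM) stimulation; lower signal means less secretion.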
HT1080NT lethal: kills 2HG-producing HT-1080-NT fibrosarcoma cells | HT-1080-NT fibrosarcoma viability, CellTiter-Glo ATP luminescence, 48 h | Potency, µM (titrated, usually from 46.1 µM), for inactives: top-dose activity, negative = less viability, most hits filed as cytotoxic | 360,000 tested, 1.6% active | AID 686970;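 note: NT is the 2HG producing partner of a matched IDH1 knockdown line; potency is the fitted concentration of half-maximal effect; 0% = DMSO-treated cells and -100% = media-only wells without cells; nearly all actives have a fitted effect of over 55% in size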
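HT-1080-NT fibrosarcoma cells (2HG-overproducing), 750 cells/well in RPMI with 5% FBS, dosed after 2 h and incubated 48 h at 37C. CellTiter-Glo luminescence normalized to DMSO and no-cell wells; concentration-response curves fitted and classed.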
DT40 TDP1 no CPT: qHTS for Inhibitors of human tyrosyl-DNA phosphodiesterase 1 (TDP1): qHTS in cells in absence of CPT; AID 686978, 2013; Potency, µM (titrated, usually from 46.2 µM), without a hit: at the top dose activity change, negative = growth inhibition, actives largely listed as inhibitors; 420,000 tested, 15% active; DT40 Tdp1-/- hTDP1 cells, no CPT, ATP luminescence, 48 h; note: potency is the fitted concentration of half-maximal effect; nearly all actives have a fitted effect of over 55% in size
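Compound effects on proliferation are scored in DT40 Tdp1-/-;hTDP1 cells in the absence of CPT. ATP levels (CellTiter-Glo luminescence) are recorded after a ≥48 hr, 37 °C incubation.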
An asterisk follows results filed as active; ? = inconclusive; . = no result given; [ ] = another dose, or the depositor's remark. This is a sample that favours compounds with a hit; in the whole collection about 19% have one here. Unless noted, calls come from the whole dose curve; as a rule, active = well fitted curve in the direction sought with a large enough effect; inconclusive = small, poorly fitted or top-dose-only effect, or another doubt; inactive = no such curve, though single readings can be large; an effect the other way counts as inactive or inconclusive. Unless noted, % is set by controls: 0 for no effect and ±100 for the full control effect.

SMILES	HT1080 IDH1KD tx	DT40 TDP1 CPT	IL-1B inflam inh	HT1080NT lethal	DT40 TDP1 no CPT
COc1ccc(NC(=O)c2ncoc2-c2ccco2)cc1Cl	.	-3%	.	.	-13%
CCc1ccccc1NC(=O)Cn1c(=O)n(Cc2ccc3c(c2)OCO3)c(=O)c2ccc(C(=O)NC3CCCCC3)cc21	.	1.8µM*	.	.	?
CC1CCCN(S(=O)(=O)c2ccc(NC(=O)Cn3nnc(-c4ccccc4F)n3)cc2)C1 (stereo not drawn)	?	?	-3	?	23µM*
CCOc1ccc(S(=O)(=O)Nc2ccc(C(=O)NCC3(N4CCCCC4)CCCCC3)cc2)cc1	-11%	?	-10	?	21µM*
CCCn1c(CN2CCN(C(=O)OCC)CC2)nc2c1c(=O)n(C)c(=O)n2C	2%	8.2µM*	40	12%	5.2µM*
CCc1ccc(N(CC)C(=O)c2ccc3c(=O)n4c(nc3c2)CCCCC4)cc1	.	?	.	.	16µM*
Cc1cccc(OCC(=O)Nc2ccc3c4c(cccc24)CC3)c1C	4%	12µM*	33	1%	8.2µM*
COCCn1c(C)cc(C(=O)COC(=O)C2CC(=O)N(CCc3ccc(OC)c(OC)c3)C2)c1C (stereo not drawn)	20%	0%	21	4%	-19%
Cc1ccc(C(=O)N2CCCC(C(=O)c3ccc(Oc4ccccc4)cc3)C2)cn1 (stereo not drawn)	?	21µM*	-80*	-21%	16µM*
COC(=O)c1ccc(NS(=O)(=O)c2ccc3c(c2)n(C)c(=O)n3C)cc1	-3%	-22%	14	-7%	?
CCCCN1C(=O)C(=O)N(CC(=O)Nc2ccc(OC(F)(F)F)cc2)C1=O	0%	?	33	5%	-19%
O=C(NCCN1C(=O)S/C(=C\c2ccccc2F)C1=O)C1CCN(S(=O)(=O)c2cccs2)CC1	4%	?	?	1%	?
Cc1ccc(C)c(NC(=O)c2ccc3nc(CCc4ccccc4)oc3c2)c1	.	-19%	.	.	-30%
Cc1nc(SCC(=O)N2CCC(Cc3ccccc3)CC2)[nH]c(=O)c1C	-11%	16µM*	9	1%	23µM*
CCOC(=O)c1cc(-c2ccccc2)n(CC(=O)N2CCCC2)c1C	10%	-29%	-9	9%	-15%
O=C(Nc1scc(-c2cccs2)c1C(=O)O)c1cccs1	?	-12%	-9	-15%	-9%
COc1cccc(NC(=O)CSc2nccn2-c2cccc(OC)c2)c1	-1%	?	-13	-2%	?
COc1cc(-c2c(C#N)c(N)nc3c2c(C)nn3-c2ccc(C)c(C)c2)cc(OC)c1OC	11µM*	?	-10	?	?
COc1cc2c(C(=O)N(C)c3cc(Cl)ccc3OC)cn(CC(C)C)c(=O)c2cc1OC	.	9.2µM*	.	.	8.2µM*
CCN(CC)S(=O)(=O)c1cc(NC(=O)CCCOc2ccc(C(C)=O)cc2)ccc1C	-16%	?	-2	-8%	18µM*
CC(C)c1ccc(Nc2c(-c3ccc(N4CCOCC4)cc3)nc3ncccn23)cc1	.	-18%	.	.	-24%
CC(C)(C)OC(=O)C[C@@H]1C/C=C\C[C@@H](CC(=O)N[C@@H](CO)Cc2ccccc2)C(=O)NC[C@@H](c2ccccc2)OC1=O	9%	23µM*	-3	-2%	?
CCN(CC)CCNc1ccc2nnc(CCNS(=O)(=O)c3ccc(C)cc3)n2n1	-2%	-13%	-23	2%	2%
CC(NC(=O)c1ccc(S(C)(=O)=O)cc1)c1cccc2ccccc12 (stereo not drawn)	0%	0%	-17	-14%	-22%
COC(=O)c1c(-c2cccs2)csc1NC(=O)c1ccc(C)cc1	.	4%	.	.	?
SMILES	HT1080 IDH1KD tx	DT40 TDP1 CPT	IL-1B inflam inh	HT1080NT lethal	DT40 TDP1 no CPT
N#C/C(=C/C=C/c1ccccc1)C(=O)Nc1ccccc1	?	-25%	-28	-21%	?
CC(=O)N1CCC(N(Cc2ccc(C)o2)C(=O)Nc2ccccc2F)CC1	.	-17%	.	.	-27%
CCOCCOC(=O)c1ccc(NC(=O)/C=C/c2ccc(OC)c(OC)c2)cc1	.	26µM*	.	.	9.2µM*
Cc1ccc(-c2c[n+](CC(=O)c3ccc(Br)cc3)c3n2CCCCC3)cc1	?	1.5µM*	-95*	21µM*	1.6µM*
O=C(CCC(=O)Nc1ccc(F)cc1)N/N=C/c1ccc(O)cc1O	-18%	0%	56	-13%	?
COc1ccc2c(c1)c(C(=O)N/N=C/c1cn(C)c3ccccc13)c(C)n2C	-2%	?	31	-18%	?
CC1(C)CC(=O)C2=C(C1)OC(N)=C(C#N)C2c1ccccc1[N+](=O)[O-] (stereo not drawn)	2%	21µM*	5	-4%	?
CCOC(=O)c1ccc(NC(=O)CC2C(=O)N(c3ccc(C)cc3)C(=O)N2C2CCCCC2)cc1 (stereo not drawn)	.	-25%	.	.	-16%
CCn1c(-c2ccc(Cl)cc2)n[nH]c1=S	?	-1%	-6	?	-16%
O=C1NC(=S)S/C1=C\c1cccc([N+](=O)[O-])c1	-27%	?	22	-22%	13µM*
CCc1ccc(NC(=O)CC2C(=O)N(c3ccc(Cl)cc3)C(=O)N2C2CCCC2)cc1 (stereo not drawn)	.	?	.	.	18µM*
CN(CC(=O)Nc1ccccc1Cl)S(=O)(=O)c1ccc(C(=O)N2CCOCC2)s1	.	15µM*	.	.	?
Cc1ccc(C)c(OC(C)C(=O)Nc2nccs2)c1 (stereo not drawn)	-2%	-10%	60	-3%	-8%
Cc1ccc(-n2nc3c(N4CCC(C(=O)NC5CCCCC5)CC4)nnc(C)c3c2C)cc1	.	?	.	.	12µM*
COc1ccc(OC)c(CNC(=O)Cc2ccc(NC(=O)N3CCCCc4ccccc43)cc2)c1	.	12µM*	.	.	9.2µM*
CCCCN1CC(COCc2ccccc2)Oc2cccc(Oc3cc(C)c(C)c(C)c3)c2S1(=O)=O (stereo not drawn)	-7%	7.3µM*	21	-8%	5.2µM*
CCC1Nc2ncnc(N3CCc4ccccc4C3)c2N(Cc2ccc(Cl)cc2)C1=O (stereo not drawn)	-13%	21µM*	-14	-21%	?
COc1cc(OC)nc(NC(=O)NS(=O)(=O)c2ccc(F)cc2)n1	18%	11%	23	20%	-13%
Cc1nc2sccn2c1CN1Cc2ccccc2OC(c2ccccc2F)C1 (stereo not drawn)	.	6%[9.04 µM]	.	.	18µM*
O=c1oc(-c2ccc(F)cc2)nc2ccsc12	-1%	-2%	52	0%	-21%
CC(C)c1cnc2c(c1SCC(=O)O)c(=O)n(C)c(=O)n2C	.	1%	.	.	6%

Screening results from PubChem.
